Compounds with a hit are over-represented: about 1.1% of the library has one in this group of screens.
IDH1 R132H inh = blocks human mutant IDH1 R132H enzyme; O75874; IDH1-R132H enzyme, NADPH consumption, diaphorase/resazurin fluorescence; Potency, µM (titrated, usually from 76.6 µM), for inactives: top-dose activity change, negative = inhibition, usual class: inhibitors; hit rate 0.093% among 390,000; AID 602179; note: % is set by controls: 0 for no effect and ±100 for the full control effect; nearly all actives have a fitted effect of over 65% in size
Target sequence (O75874 whole entry R132H, stated change not applied): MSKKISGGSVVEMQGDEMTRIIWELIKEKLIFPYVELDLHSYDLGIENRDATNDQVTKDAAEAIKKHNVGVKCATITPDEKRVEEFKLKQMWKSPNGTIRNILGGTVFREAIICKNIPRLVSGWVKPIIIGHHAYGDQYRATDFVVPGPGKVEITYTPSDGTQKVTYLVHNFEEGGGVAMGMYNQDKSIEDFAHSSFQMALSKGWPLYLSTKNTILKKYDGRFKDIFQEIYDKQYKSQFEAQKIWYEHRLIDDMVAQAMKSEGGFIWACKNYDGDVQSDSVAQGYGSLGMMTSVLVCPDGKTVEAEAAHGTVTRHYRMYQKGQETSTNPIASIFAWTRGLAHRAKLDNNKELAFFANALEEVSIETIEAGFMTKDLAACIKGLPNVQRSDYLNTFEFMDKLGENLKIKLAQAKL
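IDH1-R132H (0.5 ug/mL) preincubated 30 min with compound, then NADPH (0.016 mM) and alpha-KG (2 mM) added; 80 min at RT, pH 7.5. Remaining NADPH coupled via diaphorase/resazurin to fluorescence (540/590 nm); concentration-response curves normalized to no-enzyme control.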
NPSR antagonist = antagonists of human neuropeptide S receptor cAMP signaling | CHO-NPSR cells, cAMP TR-FRET, antagonist mode | Potency, µM (series often up to 38.3 µM), for the others: at the highest dose activity change, negative = inhibition, hits mostly inhibitors | hit rate 1% among 220,000; note: % is set by controls: 0 for no effect and ±100 for the full control effect; nearly all actives have a fitted effect of over 50% in size
AT treatment = candidate therapy for ataxia-telangiectasia | hit rate 0.19% among 320,000 | F2112 A-T fibroblasts, KAP-1 phosphorylation AlphaLISA; neocarzinostatin DNA damage 30 min before lysis | Potency, µM (top dose mostly 57.5 µM), for inactives: top-dose activation, most hits filed as activators; note: % of control where 0% means no effect; nearly all actives have a fitted effect of over 45% in size
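ATM-like activity read as KAP-1 phosphorylation via AlphaLISA donor/acceptor antibody pairs after lysis and 6 hr at 25C. Cells were ATM-null patient fibroblasts (F2112, hTERT), dosed 60 min, then exposed to the DSB inducer NCS for 30 min.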
HTT ATP protect = Huntington cell model cytoprotection by ATP luminescence; PC12 HTT-Q103 induced, cytoprotection, ATP luminescence, 40 h; Potency, µM (series often up to 56.4 µM), inactives show cytoprotection (ATP increase), usual class: activators; hit rate 0.14% among 230,000; note: % of control where 0% means no effect; nearly all actives have a fitted effect of over 45% in size
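Huntington model: PC12 line, ecdysone-inducible HTTQ103 exon1–GFP, tebufenozide 100 nM. Test articles in a dose series. Endpoint luminescence from cellular ATP.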
HttQ103 aggreg = reduces HttQ103-GFP aggregates in PC12 cells | PC12 HttQ103-GFP aggregates, Acumen cytometry, 40 h | hit rate 1.1% among 220,000 | Potency, µM (highest dose often 46.1 µM), for the others: top-dose activity change, negative = inhibition, actives largely listed as inhibitors | AID 1688; note: % is set by controls: 0 for no effect and ±100 for the full control effect; nearly all actives have a fitted effect of over 60% in size
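Compounds (qHTS titration) were added to PC12 cells expressing an ecdysone-driven HTT exon 1 Q103–GFP fusion after induction with 100 nM tebufenozide. Aggregate formation was measured as GFP objects in cell lysates.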
Numbers without * were called inactive; ? = inconclusive; . = not tested or not shown; [ ] = dose if it differs, or a comment. Calls come from the whole dose curve; as a rule, active = well fitted curve in the direction sought with a large enough effect; inconclusive = small, poorly fitted or top-dose-only effect, or another doubt; inactive = no such curve, though single readings can be large; an effect the other way counts as inactive or inconclusive. Potency is the fitted concentration of half-maximal effect.

SMILES	IDH1 R132H inh	NPSR antagonist	AT treatment	HTT ATP protect	HttQ103 aggreg
O=C(O)c1ccccc1-c1c2cc(Br)c(=O)c(Br)c-2oc2c(Br)c(O)c(Br)cc12	.	.	.	-23.5%	10µM*
c1ccc(-c2nc(NCc3ccco3)c3ccccc3n2)nc1	0.7%	-10.4%[46.1 µM]	.	-71.5%	17.8µM*
N#CC(C#N)=C1C=C2C=C(N3CCCCC3)CCC2CC1 (configuration not stated)	7.6%	-31.6%	6.9%	.	10µM*
CCCCc1nc2c(c3c1C[C@H](C)OC3)CN(C(=O)C1CC1)CC2	.	.	.	-19.5%[10 µM]	.
COc1ccc(O)c(/C=N/NC(=O)CSc2nnc(C)n2-c2ccccc2)c1	3.6%	-3.6%[46.1 µM]	-2.7%	-42.6%	7.94µM*
COC(=O)C1=C(C(=O)OC)[C@@H]2N(C)c3ccc(OC)cc3[C@@]23C[C@@H](C(=O)OC)N(S(=O)(=O)c2ccc(C(F)(F)F)cc2)C3=N1	.	.	.	13.2%[10 µM]	.
O=C(Cc1ccc(Cl)cc1)c1c[nH]c(C(=O)NCc2cccnc2)c1	0.0%	-15.6%	-3.2%	-17.2%[10 µM]	17.8µM*
COc1ccc(C2c3ccc(O)cc3Oc3ncn(CCN4CCOCC4)c(=N)c32)cc1 (configuration not stated)	-7.8%	10.4%	-9.5%	23.0%[10 µM]	13.3%[9.22 µM]
O=C(NNC(=O)c1cccs1)c1ccco1	-1.8%	-22.6%	1.4%[11.5 µM]	4.2%[10 µM]	-15.0%[9.22 µM]
COc1ccc(C2c3c(ncn(CCN4CCOCC4)c3=N)Oc3ccc4ccccc4c32)cc1OC (configuration not stated)	5.2%	1µM*	8.6%	-40.8%	12.5%
O=C(NN1C(=O)c2ccccc2NC1c1ccc([N+](=O)[O-])o1)c1ccc(Br)cc1 (configuration not stated)	-7.5%	-8.6%	5.3%	6.31µM*	?
Oc1ccccc1-c1nc(NCc2ccco2)c2ccccc2n1	-1.1%	-24.2%[46.1 µM]	-2.1%	-21.7%	-18.7%
Cc1c(CNC2CCCC2)c(C(=O)O)c(C)n1Cc1ccccc1	8.8%	16.9%	-0.4%	114.7%[10 µM]	0.794µM*
CCN(c1cccc(C)c1)c1ncnc2nc[nH]c12	-10.5%	-3.6%[46.1 µM]	-5.4%	0.4%[10 µM]	8.91µM*
CCC1CN(C(=O)N2CCC(C(=O)NCc3cccc(F)c3)CC2)c2cc(C)ccc2O1 (configuration not stated)	-10.7%	.	.	.	.
C#CCn1cc(/C=N/Nc2nc3ccccc3[nH]2)c2ccccc21	-0.1%	12.6µM*	-1.5%	10.5%[10 µM]	-0.2%
CC(=O)CSc1nc(N)c(C#N)c(-c2cccs2)c1C#N	-3.5%	2.0%[46.1 µM]	-0.7%	23.7%	14.1µM*
C[C@H](CCC(=O)O)C1CC[C@H]2C3CC[C@@H]4C[C@H](O)CC[C@]4(C)C3C[C@H](O)[C@]12C (some centres not stated)	.	.	.	-20.1%	.
CCCC(=O)C1=C(c2ccc(C)c(C)c2)N(C(=O)CCC)n2c(CC)nnc2S1	3.0%	.	.	.	.
CCn1c(SCc2cccc(F)c2)nnc1-c1ccncc1	-1.2%	.	4.47µM*	.	.
CCC(C)Sc1cccc(-c2nc3ccc(Cl)cn3c2NCc2ccccc2)c1 (configuration not stated)	12.1%	.	20µM*	.	.
Cn1c(=O)oc2cc(S(=O)(=O)Nc3ccc4c(c3)OCCO4)ccc21	0.9%	-5.4%[46.1 µM]	.	-9.5%	35.5µM*
CCCCCCc1cc2cc(S(=O)(=O)c3ccc(F)c(Cl)c3)c(=O)oc2cc1O	-1.9%	-39.3%	28.2µM*	7.9%[10 µM]	?
CN(C)CCCn1c(-c2ccccc2)nc(=S)c2c1CCCC2	0.5%	-6.0%[46.1 µM]	-2.0%	-29.4%	2.1%
O=C1/C(=C\c2ccccc2)CN(C(=O)CCN2CCCCC2)C/C1=C/c1ccccc1	3.2%	.	.	.	.
SMILES	IDH1 R132H inh	NPSR antagonist	AT treatment	HTT ATP protect	HttQ103 aggreg
COc1ccc(NC(=S)N(CCCN2CCOCC2)Cc2cn(C)c3ccccc23)cc1OC	4.1%	9.8%	-0.3%	-24.8%[10 µM]	-26.9%
CC1(C)N=C(N)N=C(N)N1c1cccc(CSc2ccccc2)c1	.	.	.	-27.4%[10 µM]	.
Cc1ccc(C(C)C)c(OCCCN(C)Cc2ccccc2)c1	4.2%	-30.6%	35.5µM*	21.8%[10 µM]	5.0%
CCOC(=O)c1ccc(-n2c(O)c(/C=N/NC(=O)C3COc4ccccc4O3)c3ccccc3c2=O)cc1 (configuration not stated)	3.4%	-8.0%	-8.7%	7.4%[1.9 µM]	17.8µM*
CCCCCCCCCCCCCCCC[n+]1ccc(C(N)=O)cc1	-8.0%	-44.7%	-1.2%	11.2%[10 µM]	1.4%
COc1ccc(C2c3c(ncn(CCCO)c3=N)Oc3ccc4ccccc4c32)cc1 (configuration not stated)	-9.8%	?	36.8%	-31.2%[10 µM]	-15.6%[9.22 µM]
Cc1[nH]c2ccc(F)cc2c1CCN(Cc1ccncc1)C(=S)Nc1ccc(F)cc1	2.4%	7.94µM*	2.2%	2.1%	-22.7%
COCCn1c(SCC(=O)Nc2cc(C)on2)nc2cc(Cl)ccc2c1=O	5.4%	.	2.6%	.	.
Cc1cccc(CC2C(=O)Nc3ccccc32)c1 (configuration not stated)	14.0%	.	.	.	.
CC(/C=C/C(=O)NO)=C\[C@@H](C)C(=O)c1ccc(N(C)C)cc1	.	.	.	-175.3%	.
NS(=O)(=O)c1ccc(CNC(=O)c2cc(-c3ccccn3)nc3ccc(Cl)cc23)cc1	2.9%	12.6µM*	2.4%	-17.7%	9.1%
C=CCn1c(COc2ccccc2)nnc1SCC(=O)N/N=C/c1cc(Cl)ccc1O	15.0%	5.1%[46.1 µM]	.	-35.7%	7.94µM*
O=C(Nc1cccc(Cl)c1)c1ccc2nc(Cc3ccccc3)oc2c1	11.4%	.	.	.	.
C=CC[C@@H]1/C=C(\C)C[C@H](C)C[C@H](OC)[C@H]2O[C@@](O)(C(=O)C(=O)N3CCCC[C@H]3C(=O)O[C@H](/C(C)=C/[C@@H]3CC[C@@H](O)[C@H](OC)C3)[C@H](C)[C@@H](O)CC1=O)[C@H](C)C[C@@H]2OC	.	.	.	4.3%	34.7%
CC#C[C@]1(O)CC[C@H]2C3CCC4=CC(=O)CCC4=C3[C@@H](c3ccc(N(C)C)cc3)C[C@@]21C (some centres not stated)	.	?	.	-69.4%	.
C(=N\n1cnnc1)/c1cn(Cc2ccccc2)c2ccccc12	6.5%	-11.6%[46.1 µM]	-1.3%	4.2%	4.3%
Cc1cnc(C(=O)Nc2cccc3cccnc23)cn1	0.8%	-10.8%[46.1 µM]	-0.6%	-75.4%	0.891µM*
O=C1C(c2ccnc3ccccc23)=C(O)c2ccccc21	6.2%	0.7%[46.1 µM]	-2.2%	-79.0%[10 µM]	-16.0%
COC(=O)C1=C(C(=O)OC)[C@@H]2N(C)c3ccc(OC)cc3[C@@]23C[C@@H](C(=O)OC)N(S(=O)(=O)c2ccc(C#N)cc2)C3=N1	.	.	.	-15.3%[10 µM]	.

Screening data from PubChem.
